This is an account of results in PubChem BioAssay AID686971 (National Center for Advancing Translational Sciences (NCATS), 2013).

Among all 360,000 compounds or so, about 7,500 (2.1%) were called active. Roughly 8% stayed inconclusive and do not appear here. The sample as a whole holds a higher share of actives than the screen did. A number with no mark means an inactive call. Calls follow the shape of the dose curve; as a rule, active = well fitted cell-killing curve with a large enough effect; inconclusive = small, poorly fitted or top-dose-only effect, or effect the other way, or another doubt; inactive = no such curve, though single readings can be large or run the other way.
Potency is read from the fitted curve at half-maximal effect.

The test in a line: qHTS for induction of synthetic lethality in tumor cells producing 2HG: qHTS for the HT-1080-IDH1KD cell line.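 As to activity, negative = toxicity: 0% = DMSO wells and -100% = cell-free medium wells.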 As to conditions: HT-1080 IDH1 knockdown viability, ATP luminescence, 48 h; series mostly up to 46.1 µM; activity, negative = toxicity: at the top concentration. The essentials:
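Using the IDH1-knockdown HT-1080 line run in the same batch and compound series as the NT line, viability after 48 h at 37 °C was determined by CellTiter-Glo luminescence and expressed as % activity.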
A general note: Quantitative high-throughput screening tests each substance at several concentrations.
Take `C/C(=N/Nc1ccc(Cl)cc1)c1cnnc(-c2ccccc2)n1`: the “activity, negative = toxicity” value is 9.94%.

As for `COc1ccc(Cn2c(=O)oc3ccccc32)cc1`, the “activity, negative = toxicity” value is -0.0287%.

With `CC1(C(=O)NS(=O)(=O)c2ccccc2)CCN1C(=O)Cc1ccc(-c2ccccc2)cc1` (stereo not given), the “activity, negative = toxicity” value was 13%.

With `CCc1nc2c(OCCOc3ccc(F)cc3)cccn2c1N(C)C(=O)c1ccccc1F`, the “activity, negative = toxicity” value was -5.69%.

Turning to `Cc1nnnn1/C(=C\c1ccccc1)C(=O)OCC(=O)N1CC2(C)CC1CC(C)(C)C2` (stereo not given), the Potency was 14.6 µM (active).

As for `COc1cc(/C=N\NC(=O)C2C(=O)NCC2c2ccccc2)cc(OC)c1O` (stereo not given), the “activity, negative = toxicity” value was 2.02%.

With `CC(=O)c1ccc(Oc2cc(C)nc(-n3nc(C)cc3C)n2)cc1`, the Potency was 4.61 µM (active).

Regarding `CC(=O)Nc1cccc(Nc2ccc(C#N)cc2)c1`, the “activity, negative = toxicity” value was 0.812%.

Take `Cc1ccc(C(=O)N/N=C/c2cccc3ccccc23)cn1`: the “activity, negative = toxicity” value was 6.84%.

Take `Cc1ccc(-c2nn(-c3ccccc3)cc2C(=O)Nc2cccc(S(=O)(=O)N3CCOCC3)c2)cc1`: the “activity, negative = toxicity” value was 9.95%.

In the case of `O=C(Nc1ccc(Cl)cc1)c1csc([C@H]2C[C@H](O)[C@@H](CO)O2)n1`, the “activity, negative = toxicity” value is -8.66%.

`COc1ccc2c(c1)c(=Cc1ccc(N(C)C)cc1)c1cc(-c3ccccc3)[n+](C)n12`: the Potency was 5.17 µM (active).

For the molecule `COc1cccc(OCC(=O)NCCS(=O)(=O)N2CCN(c3ccccc3)CC2)c1`, the “activity, negative = toxicity” value was 10.8%.

Consider `CCC1OC(C2CC2)CC2=C1C(=O)OC(C)(C)O2` (stereo not given), for which the “activity, negative = toxicity” value was 0.481%.

In the case of `CC1(C)CC(=O)C=C(c2ccccc2CO)C1=O`, the “activity, negative = toxicity” value is 13.4%.

On to `Cc1cccc(NC(=O)c2nc[nH]c2C(=O)NCC(=O)OCc2ccccc2)c1`, for which the “activity, negative = toxicity” value is 6.4%.

As to `COc1ccc(CNc2nc(NCc3ccc(OC)cc3)c3ncn(C4CCCC4)c3n2)cc1`, the Potency is 4.61 µM (active).

As for `COc1ccc(C(N)c2csc(NC(=O)Nc3cccc(C(F)(F)F)c3)n2)cc1` (stereo not given), the Potency was 18.4 µM (active).

Consider `CCc1ccc(OC2(C)CCN(CCOc3ccc(C)cc3)C2)cc1` (stereo not given), for which the “activity, negative = toxicity” value was 0%.

As for `CC(=O)OCC(C)n1c(=O)c2ccccc2n1C(C)=O` (stereo not given), the “activity, negative = toxicity” value was 12.7%.

Consider `O=C(c1snnc1-c1ccccc1)N1CCOCC1`, for which the “activity, negative = toxicity” value was 13.4%.

Regarding `COc1cccc(C(=O)Nc2ccc(N3CCN(C(=O)c4ccco4)CC3)cc2)c1`, the Potency was 11.6 µM (active).

Regarding `Oc1c(Cl)cc(Cl)c(Cl)c1Cc1c(O)c(Cl)cc(Cl)c1Cl`, the Potency was 7.31 µM (active).

As to `CC(=O)N1C[C@@H](CO)[C@@H](N(C)C(=O)c2ccco2)C[C@H]1c1ccccc1`, the “activity, negative = toxicity” value was -2.1%.

`Cc1ccc(-c2csc(-c3cc(C)on3)n2)cc1`: the “activity, negative = toxicity” value is 21.4%.

For the molecule `CCOC(=O)c1ccccc1OC(=O)Oc1ccccc1C(=O)OCC`, the “activity, negative = toxicity” value was -13.5%.

Turning to `COC(=O)c1ccc2nc(-c3ccccc3)c(Cc3ccc(OC)cc3C)n2c1`, the “activity, negative = toxicity” value was 5.54%.

As for `Cc1cccc(C)c1NC(=O)C(c1cccc(F)c1)N1CCN(C)CC1` (stereo not given), the “activity, negative = toxicity” value is 0.538%.

`CC(=O)Nc1cc(-c2ccc(N3CCN(C)CC3)cc2)cn2c(-c3ccc(F)cc3)cnc12`: the Potency is 23.1 µM (active).

Consider `COc1ccc(CN2C[C@H]3CON(C)[C@H]3C[C@H]2c2ccc(-c3cccc(F)c3)cc2)cc1`, for which the “activity, negative = toxicity” value was -23%.

Regarding `CC1(C(=O)NS(=O)(=O)c2cccc(F)c2)CCN1C(=O)c1cccc2ccccc12` (stereo not given), the “activity, negative = toxicity” value is 1.27%.

Turning to `C=CC(=O)OCCOCCOCCOCCOC(=O)C=C`, the Potency was 23.1 µM (active).

As to `C[C@H]1CN([C@@H](C)CO)C(=O)c2cc(C3=CCCCC3)cnc2O[C@@H]1CN(C)C(=O)Cc1ccccc1`, the “activity, negative = toxicity” value was -8.68%.

With `CCc1c(N=O)c(-c2ccccc2)n(O)[n+]1[O-]`, the “activity, negative = toxicity” value is -7.78%.

Take `COc1ccc(CC(=O)NC2CCSc3ccccc32)cc1OC` (stereo not given): the “activity, negative = toxicity” value is -1.88%.

For the molecule `O=C(Oc1ccc(-c2nc(-c3ccccn3)no2)cc1)c1ccccc1`, the Potency was 2.31 µM (active).

As to `CN1OC[C@@H]2CN(S(=O)(=O)c3cccc4ccccc34)[C@H](c3ccc(N4CCCCC4)cc3)C[C@@H]21`, the “activity, negative = toxicity” value is -11.5%.

Turning to `COC(=O)Cn1cc(/C=C/[N+](=O)[O-])c2ccccc21`, the Potency was 23.1 µM (active).

Take `COc1ccc2oc(=O)cc(-c3cc4ccccc4o3)c2c1`: the “activity, negative = toxicity” value was -3.77%.

`COc1ccc(C2Nc3ccc(NC(=O)COC(C)=O)cc3C(=O)N2Cc2ccccc2)cc1COc1ccc(NC(C)=O)cc1` (stereo not given): the “activity, negative = toxicity” value is -21.2%.

In the case of `CCCCC[C@H](C)N1C[C@@H](COCc2ccccc2)Oc2cc(N3CCC[C@@H]3CO)ccc2S1(=O)=O`, the “activity, negative = toxicity” value is 6.19%.

Take `COc1ccc(-c2cc(C(=O)NCCCN3CCOCC3)no2)cc1`: the “activity, negative = toxicity” value is 3.26%.

On to `CC(C)C1Cc2[nH][nH]c(=O)c2C(c2ccc(Cl)cc2)O1` (stereo not given), for which the “activity, negative = toxicity” value is 2.43%.

As for `CCCc1cc(=O)[nH]c(SCC(=O)c2cc(C)n(CCC)c2C)n1`, the activity, negative = toxicity was 2.35% [at 9.24 µM].

Take `Cc1ccc(S(=O)(=O)N2[C@@H](Cc3ccccc3)CO[C@H]2CC(=O)OCc2ccccc2)cc1`: the “activity, negative = toxicity” value was -15.2%.

Consider `CCN(CCN(C)C)C(=O)c1ccc2nc(C)c(N(C)C(=O)CCc3ccccc3)n2c1`, for which the “activity, negative = toxicity” value was -0.559%.

For `O=Nc1c(O)cc(O)c2ccccc12`, the “activity, negative = toxicity” value was 4.65%.

On to `CCOC(=O)C1=CC[C@@H](c2ccccc2)N(S(=O)(=O)c2ccc(C)cc2)[C@H]1c1cccc(OC)c1`, for which the “activity, negative = toxicity” value is 4.62%.

`CCC(C(=O)OCC(=O)Nc1ccccc1-c1ccccc1)c1ccccc1` (stereo not given): the “activity, negative = toxicity” value is 3.86%.

Regarding `O=[N+]([O-])c1ccc(CN2CC(N3CCC(c4ccccc4)CC3)CS2(=O)=O)cc1` (stereo not given), the “activity, negative = toxicity” value is -9.12%.
